The full ranking holds about 18,000 sequences; the median of “log2 normalized intensity” is about 0.39, and the highest 2% start at about 6.6. What follows is part of a selection rich in the highest values, with near analogues and random picks from the rest.
Each sequence was assayed against T1, HNF4alpha2 (COS-7 nuclear extract) (Homo sapiens, UniProt P41235 1-474) (assay: protein-binding microarray; COS-7 nuclear extract on double-stranded Agilent 4x180k PBM; binding buffer, salt, pH and temperature not given in the material; high values mean tight binding). Settings: chain copies: 2; label: 3' end of strand 1 on the slide; dsDNA, one strand shown.
T1 sequence: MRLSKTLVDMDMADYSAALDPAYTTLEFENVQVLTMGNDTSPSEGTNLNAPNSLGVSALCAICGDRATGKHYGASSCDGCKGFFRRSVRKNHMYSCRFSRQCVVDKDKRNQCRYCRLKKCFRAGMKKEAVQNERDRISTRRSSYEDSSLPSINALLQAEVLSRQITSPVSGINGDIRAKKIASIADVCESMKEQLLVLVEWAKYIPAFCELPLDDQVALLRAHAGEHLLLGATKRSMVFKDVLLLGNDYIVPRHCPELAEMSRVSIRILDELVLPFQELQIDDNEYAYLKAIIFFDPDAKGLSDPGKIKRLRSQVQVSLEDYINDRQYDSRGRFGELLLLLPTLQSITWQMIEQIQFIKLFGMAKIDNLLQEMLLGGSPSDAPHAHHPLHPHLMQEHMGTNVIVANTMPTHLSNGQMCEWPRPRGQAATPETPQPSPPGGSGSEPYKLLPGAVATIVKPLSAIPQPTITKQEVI
Outline: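 Nuclear extracts of COS-7 cells transiently transfected with a human HNF4α isoform were applied to a custom Agilent SurePrint G3 4x180k array bearing ~44,000 double-stranded ~60-nt test sequences, each in quadruplicate. The bound protein was imaged on an Agilent G2565CA scanner at 2-µm resolution. Binding signal is the normalized, background-corrected gProcessedSignal from Agilent software.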

Sequence | binding signal [log2 normalized intensity]
TGTCCAGCACACCTTTTTTTCATGCAAATTGCCTAGGGAGATTAGAGTATCGGTCGA | 0.631
GTTTACTCATGTGGTCCTAAGACTGACCTTGCCTAGGGAGATTAGAGTATCGGTCGA | 3.77
CCTTTGGTGCCTCTTTTTTCTTGTTGACTTGCCTAGGGAGATTAGAGTATCGGTCGA | 2.44
CTCAGGTCAGGGAAGACTGATAAGAAAACTGCCTAGGGAGATTAGAGTATCGGTCGA | -0.891
CCAGGTTCCAAAGGTCACCCGTATTCCTTAGCCTAGGGAGATTAGAGTATCGGTCGA | 6.63
TGGTTAGGTATTTTAAGTCACCAGATGAGAGCCTAGGGAGATTAGAGTATCGGTCGA | 0.217
CACTCTGGTGCCCTCTGAGTGTTTGACCTTGCCTAGGGAGATTAGAGTATCGGTCGA | 5.15
ACACCAGGCCCTCGGCATCATGCCCTTTGGGCCTAGGGAGATTAGAGTATCGGTCGA | 3.91
CCATAGCGAAGCCGGCGGCGGAATGCTTGTGCCTAGGGAGATTAGAGTATCGGTCGA | -0.837
TCTGACCTCTTTCAAGCCTGAACAAACATGGCCTAGGGAGATTAGAGTATCGGTCGA | 0.93
GAATTCTTGACTTTGGACTTTCAAAAGTTAGCCTAGGGAGATTAGAGTATCGGTCGA | 4.21
GGCAAAACACCCCTTTCACTTCTTCCCCTCGCCTAGGGAGATTAGAGTATCGGTCGA | 3.8
ATTGGAAGCTCTTTCCCTCCACCAAGTTTCGCCTAGGGAGATTAGAGTATCGGTCGA | 0.191
GCCCTTCCCCCCTCTGCAGCCTTACCCAGTGCCTAGGGAGATTAGAGTATCGGTCGA | 4.59
TTTGGTGAGGCCCCAGTGTCAATTCTCATTGCCTAGGGAGATTAGAGTATCGGTCGA | 1.82
TCCTATTCGGTGCTGACCTTTGTTCACATTGCCTAGGGAGATTAGAGTATCGGTCGA | 5.89
TCCCCGTCACCCTCCCCGCCACCCCCCAGAGCCTAGGGAGATTAGAGTATCGGTCGA | 7.45
TGAGGCCCCAGTGTCAATTCTCATTCATCCGCCTAGGGAGATTAGAGTATCGGTCGA | -0.225
TGATAGCCTTTTACCTTGGCAGCCACTGAGGCCTAGGGAGATTAGAGTATCGGTCGA | -0.876
AGATTCGGTGAGGGATTGTTTAGGTACAAAGCCTAGGGAGATTAGAGTATCGGTCGA | 1.53
CAAATAAACCTTTGACCAATTGACCCTATCGCCTAGGGAGATTAGAGTATCGGTCGA | 3.78
CTCTCAACTCAGTGAGGGCTATTGACAAAGGCCTAGGGAGATTAGAGTATCGGTCGA | -0.637

Sequence | binding signal [log2 normalized intensity]
TTCTGGTCAAAGGTCAATGAAGCTCTTGCTGCCTAGGGAGATTAGAGTATCGGTCGA | 5.65
ACCTTGTGCAGTATCCCAGGGACTTACTCAGCCTAGGGAGATTAGAGTATCGGTCGA | -0.811
AGAAAGACATGTTTCTAACTGCCCGCATTCGCCTAGGGAGATTAGAGTATCGGTCGA | 0.246
TCCTGATCCCTGAGGTCGGGGCCTGGTCTGGCCTAGGGAGATTAGAGTATCGGTCGA | 0.683
CCAGGGACTTTGAACACTTCTTTGTTACTTGCCTAGGGAGATTAGAGTATCGGTCGA | 2.44
AAGGGTCAAGGGTCATTTGTTTTTACAGACGCCTAGGGAGATTAGAGTATCGGTCGA | 6.27
AGAGCACAACCTTTGGCCGTGCATGCTTGGGCCTAGGGAGATTAGAGTATCGGTCGA | 1.84
AAAGAGCCATGGACTGCTGACCTTTGAACCGCCTAGGGAGATTAGAGTATCGGTCGA | 9.3
GGGGCAGGTAAGTACCAATATTTGTTAAGTGCCTAGGGAGATTAGAGTATCGGTCGA | 1.08
ACGACCTTTGGACTTGAATTATCCTTATGGGCCTAGGGAGATTAGAGTATCGGTCGA | 6.27
TTGAGTTTGCTCTGCTACTAACTGCATGACGCCTAGGGAGATTAGAGTATCGGTCGA | -0.452
CCCTACTGTACCCTATGCACCCCACAGTGCGCCTAGGGAGATTAGAGTATCGGTCGA | 2.11
CCCTAATTACATATTAACCTTTGCCCCAGCGCCTAGGGAGATTAGAGTATCGGTCGA | 6.63
CTTGGACTTTAACCTTTAGATTACTAGGAAGCCTAGGGAGATTAGAGTATCGGTCGA | 6.18
CTTTCTATCAGCTCTCCGTGGACTTTGCCCGCCTAGGGAGATTAGAGTATCGGTCGA | 9.49
AGTCATGTCTTCATGCTTTCAGCCTCTCTGGCCTAGGGAGATTAGAGTATCGGTCGA | 0.358
AGAAATCCACACAGCACTGACCTTTGAGAGGCCTAGGGAGATTAGAGTATCGGTCGA | 4.92
AAACAATGACCTCTGCACCCTTCCCTGAGTGCCTAGGGAGATTAGAGTATCGGTCGA | 3.51
TTTGGAGTTTGACCTGGAGCCAGGGCCTTTGCCTAGGGAGATTAGAGTATCGGTCGA | 3.11
TAGGCCACCTGTGTCAACATGGACTTTGTTGCCTAGGGAGATTAGAGTATCGGTCGA | 5.86
GAATGTTGAACCTTTCTTTGTCTTTGCAATGCCTAGGGAGATTAGAGTATCGGTCGA | 2.02
TCTTTCAGTGTTGACCTTTGAACATTTCTTGCCTAGGGAGATTAGAGTATCGGTCGA | 8.04

Sequence | binding signal [log2 normalized intensity]
AGAAGGAAAAGGCCTGACCTTTGCCCTCTGGCCTAGGGAGATTAGAGTATCGGTCGA | 10.1
CAGAGGCTTCCTCTTTGGTGCAAAGGTCAGGCCTAGGGAGATTAGAGTATCGGTCGA | 6.86
CCCACGTACATTGCACCCTCCAGGAGCCCCGCCTAGGGAGATTAGAGTATCGGTCGA | 2.07
GAAAATATTTCTCTGAACTTTGACCTATAGGCCTAGGGAGATTAGAGTATCGGTCGA | 8.62
ATCCTGCAGTTCCTGATCTTTGACCTGGAGGCCTAGGGAGATTAGAGTATCGGTCGA | 5.61
ACCTTTGCCTTCTTGACATCTCTCTCTGCAGCCTAGGGAGATTAGAGTATCGGTCGA | 1.17
TTGCACTGTGCTTTGTTTACTTAACCTTTGGCCTAGGGAGATTAGAGTATCGGTCGA | 4.05
CTGAGATAGTCATTCTTCTACAGTGTTTACGCCTAGGGAGATTAGAGTATCGGTCGA | 0.901
GGGTCAGAACCTGCCCATGACCTTTGGACTGCCTAGGGAGATTAGAGTATCGGTCGA | 11.1
GCAGAGGCTGCAGAGGTTTCGCAAGGACGTGCCTAGGGAGATTAGAGTATCGGTCGA | -0.792
TATGCTCTCTCTCCACCTGGAGGGACTTTGGCCTAGGGAGATTAGAGTATCGGTCGA | 2.59
GGGAGGAGGGCAACCTTTGAACTGGGTCTTGCCTAGGGAGATTAGAGTATCGGTCGA | 4.09
AGTGGACTTTGACCTTGTTTTCAATGACTAGCCTAGGGAGATTAGAGTATCGGTCGA | 7.31
TCATGTTCAATATACAGTTGGTATTTAGTAGCCTAGGGAGATTAGAGTATCGGTCGA | 1.83
AATTCACGTCATTTTGTCACCTACATGTGAGCCTAGGGAGATTAGAGTATCGGTCGA | 1.67
ATCTGACCTTTGGTTAACTTCTTAACTTGGGCCTAGGGAGATTAGAGTATCGGTCGA | 2.97
ATTGGGATGGAGTAACTTGCTAAGTATAAAGCCTAGGGAGATTAGAGTATCGGTCGA | -0.531
ATGTCTCCAGAAACCAACCTTTGATCATTCGCCTAGGGAGATTAGAGTATCGGTCGA | 4.87
GGTGAGATAAGAAGACTCCAGGGGACTGCCGCCTAGGGAGATTAGAGTATCGGTCGA | -0.872
TTTCTCTTTTGACCTTTGGACTTTCACATTGCCTAGGGAGATTAGAGTATCGGTCGA | 10.5
CTTTATCTAGATAAGTTTATTTACTTATGTGCCTAGGGAGATTAGAGTATCGGTCGA | 1.49
TGTCCCTCCTGACCTTTGGACTTGATAGAGGCCTAGGGAGATTAGAGTATCGGTCGA | 9.11

Sequence | binding signal [log2 normalized intensity]
CCACTGGTGTAAGCTCTGGAGTCCAAAGGTGCCTAGGGAGATTAGAGTATCGGTCGA | 3.79
CAATGACCTTTGACCCTTCTCTGGGAGAAAGCCTAGGGAGATTAGAGTATCGGTCGA | 8.21
TGTGGGCCTCACACCCTCTAGGGTAGATAAGCCTAGGGAGATTAGAGTATCGGTCGA | -0.451
CTGGGAAGATTAAGGAAGGAAGGTGCTTATGCCTAGGGAGATTAGAGTATCGGTCGA | -0.85
TGGGAGACATTCCTTCAGCGTGAACTTTGAGCCTAGGGAGATTAGAGTATCGGTCGA | 6.72
CCCACAGAGGGGGTTTGTTTTTTGCCCTTTGCCTAGGGAGATTAGAGTATCGGTCGA | 4.6
AAGCAAACAAAACACGGACTTTGAAGCTCCGCCTAGGGAGATTAGAGTATCGGTCGA | 1.95
ATCTCAGCTCACTGTAACCTTTGCCCCCCTGCCTAGGGAGATTAGAGTATCGGTCGA | 8.75
ACACTGCCATTTAAAAGTTTCCCTTGATCAGCCTAGGGAGATTAGAGTATCGGTCGA | 0.876
CATAGCAAGAGTGACCTTTGCTCCAGTTCCGCCTAGGGAGATTAGAGTATCGGTCGA | 7.45
CTTTAACGACCTTTGGACTTGAATTATCCTGCCTAGGGAGATTAGAGTATCGGTCGA | 7.84
GTCTGCCTGACTCCAGAGTCCAAACTGGGAGCCTAGGGAGATTAGAGTATCGGTCGA | 2.17
ACTGCATTCCCTTTCTCCTCCCCTCCCCTCGCCTAGGGAGATTAGAGTATCGGTCGA | 4.31
AGCCTCTATGTCAGGCCATTTCACCTTTGCGCCTAGGGAGATTAGAGTATCGGTCGA | 3.72
CATCATCTTGTAATCTGCTTCCAGTTCCATGCCTAGGGAGATTAGAGTATCGGTCGA | 0.0747
GGCCAGATAAAGCAGGTTGTACCTTGACCCGCCTAGGGAGATTAGAGTATCGGTCGA | 8.92
GTGGACTTTGTCCTGTGGGCTGTAAAAATCGCCTAGGGAGATTAGAGTATCGGTCGA | 5.03
CTGACCTCTTTTGGATTTTTCCATATCTGTGCCTAGGGAGATTAGAGTATCGGTCGA | 1.74
GAACATGGACTTTGAACCTCTCTTCTTTTTGCCTAGGGAGATTAGAGTATCGGTCGA | 7.25
